The source made the active and inactive calls.

The test system of test [1] is Human papillomavirus type 1a protein E7 (residues 44-93). Nature of the test: small molecules binding HPV E7 44-93 – biochemical, small-molecule microarray, residues 44-93, 635 nm fluorescence, primary screen (AID 1108).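 Further: E7 fragment applied at 1 µg/mL in TBST for 1 h at 4 C; score combines spot fluorescence with its signal to noise ratio.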 Conditions: fluorescence 635 nm, higher = more signal.
Test [2] can be described thus: hepatitis C replication reporter changes, two-sided – Huh7 cells, luciferase reporter, HCV replication inhibitor project, primary screen (AID 1109).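 Further: huh7 hepatoma cells harbouring a luciferase neomycin HCV replicon reporter; luciferase luminescence as measure of HCV replicon replication; test concentration not given here.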 Particulars: Huh7 HCV replicon luciferase reporter, 48 h; higher = more signal. (In a reporter assay the amount or activity of a reporter protein is the signal.)
Test [3] addresses Left-right determination factor 2 (Homo sapiens) (UniProt O00292). Put plainly: small molecules binding LEFTY2 protein – biochemical, small-molecule microarray, 635 nm fluorescence scan, primary screen (AID 1110). Conditions: higher = more signal.
Test [4] has as its target Calmodulin-1 (Homo sapiens) (UniProt P0DP23). Nature of the test: small molecules binding calmodulin-1 with EGTA – biochemical, small-molecule microarray, Cy5-labelled CALM1, profiling panel (AID 1111).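 Further: labelled calmodulin applied in Tris saline Tween buffer holding calcium plus EGTA and DTT.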 Particulars: Cy5-CALM1 binding fluorescence, higher = more signal.
For test [5] the target is unchanged. Nature of the test: small molecules binding Ca-loaded calmodulin-1 – biochemical, small-molecule microarray, Cy5-labelled CALM1, plus calcium, artefact control for SMM control-protein annotation, profiling panel (AID 1112).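 Further: score merges spot fluorescence with signal to noise from triplicate slides.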 Particulars: Cy5-CALM1 binding fluorescence, higher = more signal.
A short description of test [6]: probe aWnt5a binding to arrayed compounds – biochemical, biotinylated probe, 635/667 nm fluorescence, primary screen (AID 1113).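 Further: score merges 667 nm fluorescence intensity with signal-to-noise per printed feature.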 Conditions: small-molecule microarray, higher = more signal.
Test [7] can be described thus: probe aShh binding to arrayed compounds – biochemical, biotinylated probe, 635/667 nm fluorescence, primary screen (AID 1114).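 Further: probe is biotin-labelled aShh protein from a stem cell growth factor screen; measures binding of labelled protein to compounds printed on the slide; score merges feature fluorescence at 667 nm with signal-to-noise.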 Conditions: small-molecule microarray, higher = more signal.
Test [8] is described as follows: probe aNog binding to arrayed compounds – biochemical, biotinylated probe, 635/667 nm fluorescence, primary screen (AID 1115).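 Further: probe is biotinylated aNog protein used at 0.15 µg/mL for 1 h at 4 C; z-score combines 667 nm fluorescence of each spot with its signal to noise.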 Conditions: small-molecule microarray, higher = more signal.
The target in test [9] is Torsin-1A-interacting protein 1 (Homo sapiens) (UniProt Q5JTV8). Put plainly: compound microarray binding of lysate hLAP1 – cell lysate, small-molecule microarray, COS7 lysate, 635/667 nm fluorescence, primary screen (AID 1116). Particulars: 635 nm fluorescence, higher = more signal.
Chain of Torsin-1A-interacting protein 1 (Homo sapiens) (Q5JTV8 whole entry, looked up): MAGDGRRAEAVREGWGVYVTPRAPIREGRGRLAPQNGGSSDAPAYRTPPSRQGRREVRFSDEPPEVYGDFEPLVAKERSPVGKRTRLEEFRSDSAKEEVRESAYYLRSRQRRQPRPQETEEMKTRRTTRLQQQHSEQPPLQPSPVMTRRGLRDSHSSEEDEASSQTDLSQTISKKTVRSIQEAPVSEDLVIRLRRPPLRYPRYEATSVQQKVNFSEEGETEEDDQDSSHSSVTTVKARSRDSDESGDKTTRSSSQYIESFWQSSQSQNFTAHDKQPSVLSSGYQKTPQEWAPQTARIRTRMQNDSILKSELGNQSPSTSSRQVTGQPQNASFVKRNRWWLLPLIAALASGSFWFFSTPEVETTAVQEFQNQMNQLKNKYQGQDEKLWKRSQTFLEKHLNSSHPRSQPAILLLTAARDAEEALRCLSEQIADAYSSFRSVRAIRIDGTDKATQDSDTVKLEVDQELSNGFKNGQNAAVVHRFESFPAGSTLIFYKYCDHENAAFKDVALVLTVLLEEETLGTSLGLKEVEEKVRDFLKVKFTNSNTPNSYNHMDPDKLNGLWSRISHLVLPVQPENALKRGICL
The target of test [10] is Alpha-bungarotoxin (Bungarus multicinctus) (UniProt P60615). Put plainly: compounds binding labelled alpha-BTX control protein – biochemical, small-molecule microarray, Alexa647 label, 635/667 nm fluorescence, artefact control for SMM control protein annotation, profiling panel (AID 1117). Conditions: alpha-BTX-A647 binding fluorescence, higher = more signal.
Chain of Alpha-bungarotoxin (Bungarus multicinctus) (P60615 whole entry, looked up): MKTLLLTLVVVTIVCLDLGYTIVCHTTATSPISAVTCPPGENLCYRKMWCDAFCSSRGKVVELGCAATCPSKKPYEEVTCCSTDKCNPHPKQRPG
A further test has as its target Albumin (Bos taurus) (UniProt P02769). Put plainly: compounds binding labelled BSA control protein – biochemical, small-molecule microarray, Alexa647 label, 635/667 nm fluorescence, artefact control for SMM control protein annotation, profiling panel (AID 1118).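 Further: score merges 667 nm emission intensity and signal-to-noise per printed compound spot.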 Conditions: BSA-A647 binding, fluorescence 635 nm, higher = more signal.
Test [11] in a line: probe aXIP binding to arrayed compounds – biochemical, NeuroSMM set, 635/667 nm fluorescence, primary screen (AID 1119).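 Further: probe is the protein aXip251-270 applied at 1 µg/mL to compound-printed slides; binding of probe to printed compounds measured as 667 nm fluorescence plus signal to noise.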 Particulars: small-molecule microarray, higher = more signal, called active from +8 up or from −8 down.
Test [12] in a line: probe aNOTCH3 binding on compound microarray – biochemical, small-molecule microarray, 635/667 nm fluorescence, primary screen (AID 1120).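 Further: probe is a biotin-tagged antibody raised against NOTCH3 rather than NOTCH3 protein; score merges spot fluorescence near 667 nm with spot signal to noise.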 Particulars: higher = more signal.
Test [13] in a line: probe aNOTCH2 binding on compound microarray – biochemical, small-molecule microarray, 635/667 nm fluorescence, primary screen (AID 1121).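 Further: score merges feature fluorescence read at 667 nm with its signal to noise.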 Conditions: higher = more signal.
In test [14] the target is Carbonic anhydrase 2 (Homo sapiens) (UniProt P00918). Put plainly: compounds binding carbonic anhydrase 2 – biochemical, small-molecule microarray, Alexa647-labelled CAII, profiling panel (AID 1122). Conditions: CAII-A647 binding fluorescence, higher = more signal.
The nature of test [15]: COS7 lysate on small-molecule microarray, probe aHis, 635 nm (AID 1123).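 Further: z-score combines 667nm fluorescence intensity with signal-to-noise per printed compound spot.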 Particulars: COS7 cell lysate, fluorescence, higher = more signal.
Test [16] in a line: probe aLAP1 signal on lysate-treated microarray – cell lysate, small-molecule microarray, COS7 lysate, primary screen (AID 1124).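 Further: lysate comes from COS7 cells expressing LAP1 and is applied at 0.3 µg/mL; score merges spot fluorescence near 667 nm with signal-to-noise over triplicate slides.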 Particulars: probe aLAP1, fluorescence, higher = more signal.
For the next test, the system named is Sam68 (KHDRBS1). Nature of the test: compounds binding KHDRBS1 protein – biochemical, small-molecule microarray, 635 nm fluorescence, primary screen (AID 1125).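 Further: score merges 667 nm channel intensity with signal to noise over triplicate slides.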 Particulars: higher = more signal.
In test [17] the test system is Chordin-like protein 2 (CHRDL2). Put plainly: compounds binding chordin-like 2 – biochemical, small-molecule microarray, 635 nm fluorescence, primary screen (AID 1126).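 Further: printed compound slides probed with Chrdl2 protein at 4 µg/mL for 1 h at 4 C; score merges 667 nm emission intensity with signal to noise over three replicate slides.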 Particulars: fluorescence 635 nm, higher = more signal.
For test [18], the target named is Concanavalin-A (Canavalia ensiformis) (UniProt P02866). Nature of the test: compounds binding concanavalin A lectin – biochemical, small-molecule microarray, Alexa647 label, 635 nm, artefact control for SMM control protein annotation, primary screen (AID 1127).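 Further: z combines 667 nm emission intensity with signal-to-noise across three replicate slides.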 Conditions: ConA-A647 binding fluorescence, higher = more signal.
Chain of Concanavalin-A (Canavalia ensiformis) (P02866 whole entry, looked up): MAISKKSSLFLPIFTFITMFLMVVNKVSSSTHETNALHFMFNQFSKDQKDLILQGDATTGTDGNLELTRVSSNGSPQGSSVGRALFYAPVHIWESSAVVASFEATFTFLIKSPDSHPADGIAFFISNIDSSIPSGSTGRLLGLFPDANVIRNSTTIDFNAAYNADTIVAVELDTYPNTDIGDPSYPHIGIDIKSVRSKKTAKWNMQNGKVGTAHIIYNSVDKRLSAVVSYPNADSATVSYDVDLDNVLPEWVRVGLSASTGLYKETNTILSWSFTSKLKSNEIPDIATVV

Chain of Albumin (Bos taurus) (P02769 whole entry, looked up): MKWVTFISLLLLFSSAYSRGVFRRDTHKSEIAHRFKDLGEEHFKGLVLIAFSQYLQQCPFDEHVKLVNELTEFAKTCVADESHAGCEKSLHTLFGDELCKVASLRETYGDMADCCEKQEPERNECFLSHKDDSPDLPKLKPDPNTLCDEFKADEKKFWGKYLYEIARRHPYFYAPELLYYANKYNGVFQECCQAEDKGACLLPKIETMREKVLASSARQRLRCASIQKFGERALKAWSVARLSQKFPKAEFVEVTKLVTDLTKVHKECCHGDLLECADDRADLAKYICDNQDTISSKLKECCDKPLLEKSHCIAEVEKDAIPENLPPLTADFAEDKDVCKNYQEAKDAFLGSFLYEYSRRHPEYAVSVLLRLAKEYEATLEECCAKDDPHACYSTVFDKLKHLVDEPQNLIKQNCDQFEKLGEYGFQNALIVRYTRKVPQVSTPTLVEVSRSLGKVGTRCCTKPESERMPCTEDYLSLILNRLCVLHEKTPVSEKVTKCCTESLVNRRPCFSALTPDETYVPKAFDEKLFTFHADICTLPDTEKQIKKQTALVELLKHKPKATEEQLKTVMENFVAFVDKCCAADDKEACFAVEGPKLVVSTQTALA
Chain of Left-right determination factor 2 (Homo sapiens) (O00292 whole entry, looked up): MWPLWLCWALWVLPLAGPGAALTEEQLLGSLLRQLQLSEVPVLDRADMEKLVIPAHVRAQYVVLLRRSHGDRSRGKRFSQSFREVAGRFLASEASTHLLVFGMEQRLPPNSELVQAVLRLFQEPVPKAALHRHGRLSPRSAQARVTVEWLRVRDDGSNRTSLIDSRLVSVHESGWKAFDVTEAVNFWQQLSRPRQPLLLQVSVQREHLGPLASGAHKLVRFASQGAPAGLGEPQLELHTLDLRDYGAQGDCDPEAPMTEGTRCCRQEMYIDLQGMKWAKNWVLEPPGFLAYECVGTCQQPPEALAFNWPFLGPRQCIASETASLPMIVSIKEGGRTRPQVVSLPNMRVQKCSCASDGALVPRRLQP

On to `COCC1=C2[C@@H](CCc3ccccc3)OB(O)C[C@@H]2[C@@H]2C(=O)N(Cc3ccccc3)C(=O)[C@@H]2C1`, for which the composite z-score is -0.0734 in [1]; 0.0192 in test [3]; -0.222 in test [4]; -0.112 in test [5]; -0.0242 in test [6]; -0.214 in [7]. Moreover, the composite z-score was 0.362 in [8]; -0.448 in test [9]; 1.19 in [10]; 0.818 in the test with Albumin (Bos taurus); -0.102 in test [12]; -0.14 in test [13]. Also, the composite z-score in test [14] was 0.404; in test [15], 0.532; in test [16] it was -0.0804; with Sam68 (KHDRBS1), -0.42; in test [17] it was 0.137; in test [18], -0.777. Further, the z-score in test [2] was -0.895. Also, the composite Z-score in test [11] is -0.524 (inactive).

As to `COc1ccc([Si](C)(C)[C@H]2[C@H](CCn3cc([C@H](O)c4ccccc4)nn3)O[C@@]3(C(=O)N(Cc4cccc(N5CCC5=O)c4)c4ccccc43)[C@@H]2C)cc1`, the composite z-score was -0.268 in [1]; 0.183 in [3]; 0.318 in [4]; 0.193 in test [5]; -0.114 in test [6]; 0.0278 in test [7]. Besides, the composite z-score in [8] is -0.118; in [9], 0.412; in [10] it was 0.167; with Albumin (Bos taurus), 0.31; in test [12], -0.219; in test [13], -0.245. For the same molecule, the composite z-score in test [14] was 0.115; in [15], 1.12; in test [16] it was -0.166; in the test with Sam68 (KHDRBS1), 0.316; in test [17], 0.317; in test [18] it was 0.47. The molecule also registered a z-score in test [2] of -1.73. Also, in test [11], the composite Z-score was -0.0916 (inactive).

Consider `COc1ccc(C#Cc2ccc3c(c2)[C@]2(C(=O)N3)[C@H](c3ccc(O)cc3)N3[C@H](c4ccccc4)[C@H](c4ccccc4)OC(=O)[C@H]3[C@@H]2C(=O)N2CCCCCCC2)cc1`, for which the composite z-score worked out at 1.33 in test [1]; 1.07 in test [3]; 2.7 in test [4]; 1.41 in [5]; 0.754 in test [6]; 2.15 in [7]. Also, the composite z-score in test [8] is 2.75; in test [9] it was 4.61; in [10], 1.83; in the test with Albumin (Bos taurus) it was 0.814; in test [12] it was 1.84; in test [13], 0.939. Moreover, the composite z-score was found to be 0.504 in test [14]; 3.27 in test [15]; 0.998 in test [16]; 1.31 in the test on Sam68 (KHDRBS1); 1.23 in test [17]; 1.14 in test [18]. The same molecule gave a z-score in test [2] of -1.01. In addition, in test [11], the composite Z-score was 5.12 (inactive).

On to `COC(=O)[C@@]1(Cc2ccc(F)cc2)[C@H]2c3cc(C(=O)N(C)C)n(CCc4ccccn4)c3C[C@H]2CN1C(=O)c1ccccc1`, for which the composite z-score was 1.39 in test [1]; 0.384 in test [3]; -0.012 in [4]; -0.47 in [5]; 1.12 in test [6]; -0.394 in test [7]. Moreover, the composite z-score in test [8] was 0.796; in [9], 0.468; in test [10] it was 0.292; with Albumin (Bos taurus) it was -0.0737; in test [12] it was 1; in test [13] it was 0.2. For the same molecule, the composite z-score in test [14] is 0.827; in [15], 2.75; in [16] it was 0.52; in the test with Sam68 (KHDRBS1) it was 1.29; in test [17] it was -0.464; in [18] it was 0.542. The molecule further registered a z-score in [2] of -0.72. The composite Z-score in test [11] is 0.004 (inactive).

As to `Cc1ccc([C@H]2[C@H](C(=O)O)[C@H](Sc3ccccc3)[C@@H](C(C)C)N2S(=O)(=O)c2ccc(C)cc2)cc1`, the composite z-score was 1.41 in test [1]; 0.314 in [3]; 1.36 in test [4]; 0.904 in test [5]; 0.0718 in [6]; -0.0709 in test [7]. Also, the composite z-score in [8] is -0.528; in test [9] it was 0.759; in test [10], 0.715; in the test with Albumin (Bos taurus), 0.907; in [12] it was 0.249; in [13], 0.0303. Moreover, the composite z-score in test [14] is 0.66; in test [15], 2.25; in [16], 0.722; in the test on Sam68 (KHDRBS1), 1.31; in test [17], -0.299; in test [18], 1.09. In [2], the z-score was -0.981. For the same molecule, in test [11], the composite Z-score was 0.497 (inactive).

On to `COCCOC(=O)N1C(=O)[C@@]2(c3cc(C#CCNC(N)=O)ccc31)[C@H](C(=O)N1CCc3cc(OC)c(OC)cc3C1)[C@H]1C(=O)O[C@H](c3ccccc3)[C@H](c3ccccc3)N1[C@@H]2c1ccc(OCCO)cc1`, for which the composite z-score is 0.581 in [1]; 0.556 in [3]; 0.432 in test [4]; -0.178 in test [5]; -0.0236 in test [6]; 0.0637 in [7]. Moreover, the composite z-score in test [8] is -0.794; in test [9] it was 0.5; in [10] it was 0.399; in the test with Albumin (Bos taurus), -0.717; in test [12] it was 0.289; in test [13], -0.186. Moreover, the composite z-score in test [14] is 0.225; in test [15] it was 0.423; in [16], 0.406; in the test with Sam68 (KHDRBS1), 0.398; in [17] it was 0.286; in test [18] it was 1.09. This molecule also came in with a z-score in test [2] of -0.45. Further, the composite Z-score in test [11] is 0.202 (inactive).

These data come from PubChem BioAssay.
